Source: PubChem BioAssay (NCATS)
Results filed as inconclusive are left out. Activity calls are given as the source filed them. Calls come from the whole dose curve; as a rule, active = well fitted inhibition curve with a large enough effect; inconclusive = small, poorly fitted or top-dose-only effect; inactive = flat fitted curve, though single readings scatter.

test system: MKL-1; test: qHTS assay to identify novel small-molecules to repurpose for Merkel cell carcinoma treatment (AID 1296009); conditions: MCC and control cell lines, CellTiter-Glo viability, 72 h; series mostly up to 46 µM; note: nearly all actives have a fitted effect of over 60% in size
How it was run: (§1)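 Cell viability measured by CellTiter-Glo following 72 hr compound treatment at 37 degree celsius, with NPC and MIPE libraries tested in 8- and 11-point concentration series.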
Potency is the fitted concentration of half-maximal effect.

| SMILES | Potency |
| --- | --- |
| Cc1[nH]c2ccccc2c1CCNCc1ccc(C=CC(=O)NO)cc1 | 0.332 µM (active) |
| CC(C)C[C@H](NC(=O)CNC(=O)c1cc(Cl)ccc1Cl)B(O)O | 0.743 µM (active) |
| Cc1cn2c(-c3cn[nH]c3)cnc2c(Nc2ccc(C(=O)N3CCNCC3)cc2F)n1 | inactive |
| O=c1[nH]c(=O)n(C2CCCO2)cc1F (stereo not given) | inactive |
| O=C(O)[C@H](Cc1c[nH]c2ccccc12)N1C(=O)c2ccccc2C1=O | inactive |
| CN(C)CCCN=c1c2ccccc2n(C)c2[nH]c(=O)n(C)c(=O)c12 | 10.5 µM (active) |
| CCN(CC)CCNC(=O)c1ccc2nc(-c3ccccc3)c(-c3ccc(CN4CCC(n5c(=O)[nH]c6ccccc65)CC4)cc3)nc2c1 | 1.32 µM (active) |
| O=C(NC1CCNCC1)c1[nH]ncc1NC(=O)c1c(Cl)cccc1Cl | 0.372 µM (active) |
| Cc1cccc(C=NNc2cc(N3CCOCC3)nc(OCCc3ccccn3)n2)c1 | 20.9 µM (active) |
| C[C@@]12O[C@@H](C[C@]1(O)CO)n1c3ccccc3c3c4c(c5c6ccccc6n2c5c31)CNC4=O | 1.48 µM (active) |
| NC(=O)c1cccc2cn(-c3ccc([C@@H]4CCCNC4)cc3)nc12 | 18.7 µM (active) |
| Nc1ccccc1NC(=O)c1ccc(CNc2nccc(-c3cccnc3)n2)cc1 | 2.35 µM (active) |
| CC(C)(C)c1cc(NC(=O)Nc2ccc(-c3cn4c(n3)sc3cc(OCCN5CCOCC5)ccc34)cc2)no1 | inactive |
| CC1(C)OC2=C(C(=O)c3ccccc3C2=O)[C@H](NCc2ccccc2)[C@H]1O | 3.32 µM (active) |

test system: MKL-2; test: as above; conditions: MCC and control cell lines, CellTiter-Glo viability, 72 h; series mostly up to 46 µM
How it was run: as §1

| SMILES | Potency |
| --- | --- |
| COc1cccc2c(NCc3ccccc3)nc(-n3c(N)nc4ccccc43)nc12 | 4.69 µM (active) |
| CCCCCCCCCC(=O)N[C@@H](Cc1c[nH]c2ccccc12)C(=O)N[C@H](CC(N)=O)C(=O)N[C@@H](CC(=O)O)C(=O)N[C@@H]1C(=O)NCC(=O)N[C@@H](CCCN)C(=O)N[C@@H](CC(=O)O)C(=O)N[C@H](C)C(=O)N[C@@H](CC(=O)O)C(=O)NCC(=O)N[C@H](CO)C(=O)N[C@@H]([C@@H](C)CC(=O)O)C(=O)N[C@@H](CC(=O)c2ccccc2N)C(=O)O[C@@H]1C | inactive |
| CC(C)(O)c1cc2nc(-c3cnc(N)nc3)nc(N3CCOCC3)c2s1 | inactive |
| O=C(O)c1ccc2c(c1)nc(Nc1cccc(Cl)c1)c1ccncc12 | 5.26 µM (active) |
| COC(=O)C[C@](O)(CCCC(C)(C)O)C(=O)O[C@@H]1C(OC)=C[C@]23CCCN2CCc2cc4c(cc2[C@H]13)OCO4 | inactive |
| CN1CCN(c2cc(C(=O)Nc3ccc4c(c3)-c3c(c(C(N)=O)nn3-c3ccc(F)cc3)CC4)c(Cl)cn2)CC1 | 26.4 µM (active) |
| Cc1[nH]c2ccccc2c1CCNCc1ccc(C=CC(=O)NO)cc1 | 0.0469 µM (active) |
| CC(C)C[C@H](NC(=O)CNC(=O)c1cc(Cl)ccc1Cl)B(O)O | 0.264 µM (active) |
| Cc1cn2c(-c3cn[nH]c3)cnc2c(Nc2ccc(C(=O)N3CCNCC3)cc2F)n1 | inactive |
| O=c1[nH]c(=O)n(C2CCCO2)cc1F (stereo not given) | inactive |
| O=C(O)C1(Cc2cccc(Nc3nccs3)n2)CCC(Oc2cccc(Cl)c2F)CC1 (stereo not given) | inactive |
| O=C(O)[C@H](Cc1c[nH]c2ccccc12)N1C(=O)c2ccccc2C1=O | inactive |
| CN(C)CCCN=c1c2ccccc2n(C)c2[nH]c(=O)n(C)c(=O)c12 | 14.8 µM (active) |
| CCN(CC)CCNC(=O)c1ccc2nc(-c3ccccc3)c(-c3ccc(CN4CCC(n5c(=O)[nH]c6ccccc65)CC4)cc3)nc2c1 | 1.18 µM (active) |
| COc1cc2c(NC3CCN(C(C)C)CC3)nc(C3CCCCC3)nc2cc1OCCCN1CCCC1 | 6.62 µM (active) |
| O=C(NC1CCNCC1)c1[nH]ncc1NC(=O)c1c(Cl)cccc1Cl | 0.833 µM (active) |
| COc1cc(C)c(Sc2cnc(NC(=O)c3ccc(CNC(C)C(C)C)cc3)s2)cc1C(=O)N1CCN(C(C)=O)CC1 (stereo not given) | inactive |
| Cc1cccc(C=NNc2cc(N3CCOCC3)nc(OCCc3ccccn3)n2)c1 | 16.6 µM (active) |
| C[C@@]12O[C@@H](C[C@]1(O)CO)n1c3ccccc3c3c4c(c5c6ccccc6n2c5c31)CNC4=O | 0.0526 µM (active) |
| Nc1ccccc1NC(=O)c1ccc(CNc2nccc(-c3cccnc3)n2)cc1 | 1.48 µM (active) |
| CC(C)(C)c1cc(NC(=O)Nc2ccc(-c3cn4c(n3)sc3cc(OCCN5CCOCC5)ccc34)cc2)no1 | inactive |
| CN1CCC(CNc2ccc3ncc(-c4cccc(OC(F)(F)F)c4)n3n2)CC1 | inactive |
| CC(C)c1cc(-c2n[nH]c(=O)n2-c2ccc3c(ccn3C)c2)c(O)cc1O | inactive |

test system: NIH3T3; test: as above; conditions: MCC and control cell lines, CellTiter-Glo viability, 72 h; at 44.8 µM (top of the series) unless noted
How it was run: as §1

| SMILES | outcome |
| --- | --- |
| CCCCCCCCCC(=O)N[C@@H](Cc1c[nH]c2ccccc12)C(=O)N[C@H](CC(N)=O)C(=O)N[C@@H](CC(=O)O)C(=O)N[C@@H]1C(=O)NCC(=O)N[C@@H](CCCN)C(=O)N[C@@H](CC(=O)O)C(=O)N[C@H](C)C(=O)N[C@@H](CC(=O)O)C(=O)NCC(=O)N[C@H](CO)C(=O)N[C@@H]([C@@H](C)CC(=O)O)C(=O)N[C@@H](CC(=O)c2ccccc2N)C(=O)O[C@@H]1C | inactive |
| O=C(O)c1ccc2c(c1)nc(Nc1cccc(Cl)c1)c1ccncc12 | inactive |
| CC(C)(C)c1cc(NC(=O)Nc2ccc(-c3cn4c(n3)sc3cc(OCCN5CCOCC5)ccc34)cc2)no1 | inactive |
